Bioassay records deposited in PubChem BioAssay by Pan Lab, Icahn School of Medicine at Mount Sinai.
RBX1-CUL1 inh – human ROC1-CUL1 E3 ligase inhibition. P62877+Q13616. in vitro K48 di-Ub FRET, acceptor:donor ratio, 45 min. inhibition, % at 10 µM. 0.6% of 140,000 active. AID 1347404; in the data active means inhibition above about 25%
Target sequence (P62877 whole entry, looked up): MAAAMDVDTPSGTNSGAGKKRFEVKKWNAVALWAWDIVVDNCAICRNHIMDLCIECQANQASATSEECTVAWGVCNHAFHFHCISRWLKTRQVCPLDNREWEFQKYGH
Target sequence (Q13616 whole entry, looked up): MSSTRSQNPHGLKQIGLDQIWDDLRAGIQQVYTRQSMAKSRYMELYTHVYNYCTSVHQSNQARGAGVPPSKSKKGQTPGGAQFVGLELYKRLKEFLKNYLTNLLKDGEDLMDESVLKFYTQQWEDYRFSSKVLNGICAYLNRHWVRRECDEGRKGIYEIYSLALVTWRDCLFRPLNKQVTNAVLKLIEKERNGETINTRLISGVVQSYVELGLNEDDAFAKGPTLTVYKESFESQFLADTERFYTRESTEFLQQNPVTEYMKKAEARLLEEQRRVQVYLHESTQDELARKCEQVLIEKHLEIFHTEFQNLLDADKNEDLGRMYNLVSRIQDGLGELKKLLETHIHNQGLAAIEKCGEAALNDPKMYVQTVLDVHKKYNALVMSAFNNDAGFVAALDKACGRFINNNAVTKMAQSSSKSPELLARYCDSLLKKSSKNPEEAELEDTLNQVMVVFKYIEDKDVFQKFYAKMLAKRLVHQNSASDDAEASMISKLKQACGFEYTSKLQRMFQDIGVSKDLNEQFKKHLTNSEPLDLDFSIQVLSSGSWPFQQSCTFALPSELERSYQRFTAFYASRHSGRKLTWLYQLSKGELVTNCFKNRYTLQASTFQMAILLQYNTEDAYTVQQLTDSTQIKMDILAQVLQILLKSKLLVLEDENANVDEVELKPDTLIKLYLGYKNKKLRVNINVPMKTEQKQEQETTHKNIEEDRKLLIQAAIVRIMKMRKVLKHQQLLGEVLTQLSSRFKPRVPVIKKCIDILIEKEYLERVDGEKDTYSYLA
* marks the source's active call; other numbers are inactive results. This is one part of a sample in which hits are shown more often than they occur.

SMILES	RBX1-CUL1 inh
CCOC(=O)c1c(-c2ccc(C)cc2)csc1NC(=O)c1cccc(C)c1	-4
O=C(c1nn2c(c1Cl)NC(c1ccc(Br)cc1)CC2C(F)(F)F)N1CCN(C23CC4CC(CC(C4)C2)C3)CC1 (stereo not given)	-6
Cc1ccc(-c2csc(SC3C(=O)N(c4ccccc4)N=C3c3ccccc3)n2)cc1 (stereo not given)	83*
COC(=O)[C@H]1CC2C(=O)C=C(c3ccccc3)C1N2C (stereo not given in full)	39*
CC(=O)Oc1cccc(/C=C2/C(=O)NN(c3ccc(C)c(C)c3)C2=O)c1	2
CCCn1c(=O)c2c(nc3n(CCOC)c(C)cn23)n(C)c1=O	9
COC1(OC)C2(Cl)C(Cl)=C(Cl)C1(Cl)C1C(=O)N(Cc3ccco3)C(=O)C12 (stereo not given)	2
CCOc1cc(CNC(C)(C)C)cc(Cl)c1OCC(=O)NC(C)(C)C	4
COc1ccc(CNc2nc3c(-c4cccc(F)c4)nnn3c3ccccc23)cc1	2
CCc1ccc(S(=O)(=O)Nc2cc(SCC(=O)O)c(O)c3ccccc23)cc1	108*
Cn1c(=Nc2ccccc2)ssc1=Nc1ccccc1	10
CCN1CCCC1CNCc1ccc(SC)cc1 (stereo not given)	0
CCOC(=O)c1c(NC(=O)c2ccc(OC)c(S(=O)(=O)N3CCOCC3)c2)sc(C)c1C	-6
CCCCNC(=O)C1CC(=O)N(c2cccc(C)c2)C1 (stereo not given)	-2
Cc1ccc(-c2[nH]nc3c2C(c2ccc(Cl)cc2)C(C#N)C(=N)O3)cc1 (stereo not given)	-9
O=C(NCCC1=CCCCC1)c1ccco1	4
O=C(Nc1nc2c(s1)C(=O)CC(C(=O)N1CCCC(c3ccccc3)C1)C2)c1ccsc1 (stereo not given)	5
COC(=O)c1ccc(N2C(=O)CC(NCCc3ccc(Cl)cc3)C2=O)cc1 (stereo not given)	-2
CCOc1cc(CNc2ccc(C)c(Cl)c2)cc(Cl)c1OCc1ccc(Cl)cc1Cl	-5
COC(=O)c1ccccc1SNc1ccccc1	-1
COc1cc2c(cc1OC)C(c1ccc(C(C)(C)C)cc1)=NCC2	-8
CCCn1c(=O)c2c(nc3n2CC(C)=NN3)n(C)c1=O	3
COc1ccc(-c2[nH]nc3c2C(c2ccc(Br)cc2)C(C#N)C(=N)O3)cc1 (stereo not given)	14
CC1=C(C#N)C(=O)N(CC(C)C)C(=O)/C1=C/c1ccc(-c2ccc(Cl)cc2)o1	0
O=C1NN(c2ccc(Cl)c(Cl)c2)C(=O)/C1=C\c1ccc(-c2ccc(Br)cc2C(=O)O)o1	71*
SMILES	RBX1-CUL1 inh
Cc1ccc(OC(C)C(=O)Nc2ccc(C)c(O)c2)cc1 (stereo not given)	-3
NCCCSc1nc2c(c(=O)n1Cc1ccccc1)C1(CCCCC1)Cc1ccccc1-2	92*
CCc1ccc(N2NC(=O)/C(=C\c3cccs3)C2=O)cc1	5
CC1CN(C(=O)/C=C/c2ccc(F)cc2)C(C)CN1C(=O)/C=C/c1ccc(F)cc1 (stereo not given)	-2
O=C1C(=Nc2ccc(Cl)c(Cl)c2)CC(=NS(=O)(=O)c2ccc(Cl)cc2)c2ccccc21	-15
CCOC(=O)c1ccccc1NC(=O)/C=C/c1ccc(Br)cc1	-4
CC1(C)CC(=O)C(C2c3ccccc3Oc3ccc(F)cc32)C(=O)C1 (stereo not given)	-9
Cc1oc(-c2ccc(NC(=O)Cc3ccccc3)cc2)nc1CNC(=O)Cn1nc2ccccc2n1	6
CCCCOc1ccc(N=C(CC)C(CC)=Nc2ccc(OCCCC)cc2)cc1	-7
CSc1ccccc1NC(=O)C1C2C=CC(O2)C1C(=O)O (stereo not given)	3
COc1cccc(NS(=O)(=O)c2ccc3c(c2)C(=O)C(C(=O)NCCc2ccccc2)C=N3)c1 (stereo not given)	2
CC(C)(C)C1CCc2c(sc(NC(=O)COc3ccccc3)c2C(N)=O)C1 (stereo not given)	-7
CC(=O)Sc1ccc(N2C(=O)CCC2=O)cc1	37*
Cc1ccc(C2=NN3C(=N)/C(=C/c4cccc(OCc5ccc(F)cc5)c4)C(=O)N=C3S2)cc1	-7
COc1ccccc1CCN1CCC(CN(C)C(=O)CCc2cnccn2)CC1	6
CC(C)CNS(=O)(=O)c1ccc(CCC(=O)N2CCN(c3ccccc3F)CC2)cc1	1
O=C(O)c1ccc(N2C(=O)CC(SC3=NCCN3)C2=O)cc1 (stereo not given)	-4
O=C1Nc2ccccc2/C1=C/c1ccc(-c2cccc(C(=O)O)c2)o1	16
CC(C)Oc1c(-c2ccccc2)c(=O)c1=O	7
N=C1/C(=C/c2ccc(-c3ccc(F)cc3)o2)C(=O)N=C2SC(C(F)(F)F)=NN12	93*
CCCCCCOc1ccccc1/C=C1\N=C(SC)SC1=O	2
CC(CN1C(=O)COC1=S)N1C(=O)COC1=S (stereo not given)	7
COc1ccc2cccc(/C=C3\C(=O)NN(c4ccc(Cl)c(Cl)c4)C3=O)c2c1	8
COc1ccc(-c2c(C(F)(F)F)oc3cc(OCC(C)=O)ccc3c2=O)cc1OC	-6
CC1=NN(c2ccccc2)C(=O)/C1=C/c1ccccc1OCc1ccc(C(=O)O)cc1	51*
SMILES	RBX1-CUL1 inh
CC(Nc1nccc(-c2cnn(C)c2)n1)c1ccccc1C(F)(F)F (stereo not given)	5
COc1ccc(CCN2CCCC(CN(C)Cc3ccc(OC)cc3F)C2)cc1 (stereo not given)	1
O=C(Nc1ccc(-c2cccc(F)c2)cc1)C1CCCN(Cc2nccs2)C1 (stereo not given)	1
CC(=O)N1/C(=C/c2ccc(O)cc2)C(=O)c2ccccc21	60*
COc1cccc(/C=C2\C(=O)N(c3ccccc3)N=C2C)c1OC	-11
COc1ccc(Br)cc1CNc1ccc2[nH]c(=O)[nH]c2c1	1
CC1=NC2=C(C(=O)c3ccccc32)C(c2ccc(C)cc2)C1C#N (stereo not given)	5
Cc1ccc(OCCCOc2c(Cl)cc(Cl)cc2/C=C2\C(=O)NN(c3ccccc3)C2=O)cc1	77*
CC1=NN(c2cc(S(=O)(=O)O)cc(C(=O)O)c2O)C(=O)C1	69*
CCCCCCC1CC(C)(c2csc(Nc3ccccc3Cl)n2)OC1=O (stereo not given)	3
CCCCOc1cccc2c1C(O)(c1cccs1)c1c(OCCCC)cccc1C2(O)c1cccs1 (stereo not given)	-5
O=C(c1coc(COc2cccc3cccnc23)n1)N1CC[C@@H]2CCCC[C@H]2C1	57*
O=c1oc(-c2ccccc2Cl)nc2scc(-c3ccc(Cl)cc3)c12	-8
CC(=O)c1c(C)nn(CC(=O)N2CCC3(CCCN(CC4CC4)C3)C2)c1C (stereo not given)	-13
CC(=O)Nc1c(Br)cc(C2CCCCC2C)cc1Br (stereo not given)	-2
CC(C)(C)C(=O)NC(NC(=O)C(C)(C)C)c1ccc2c(c1)OCO2	-11
O=C1c2cc(S(=O)(=O)O)ccc2C(=O)c2c(Cl)cccc21	-3
CC1(C)CC(=O)CC(=Nc2ccccc2F)C1	6
O=C1NC(=O)N(c2ccc(F)cc2)C2=NC(c3ccncc3)=NC(C(F)(F)F)(C(F)(F)F)C12 (stereo not given)	1
Cc1cccc(N2C(=O)/C(=C/c3cccn3-c3cccc(C(F)(F)F)c3)C(=O)NC2=S)c1	0
O=C(O)CCNc1nc(-c2ccccc2)nc2ccccc12	3
CCN1CCN(C2(C(=O)NC(C)c3ccc(F)cc3)Cc3ccccc3C2)CC1 (stereo not given)	8
